Assay results: PubChem BioAssay (NCATS)
Values joined by “and” are separate entries in the source; they are usually repeats but may differ in a detail not shown here. Equal values may be shown once. Results filed as inconclusive are left out. Active and inactive are the calls of the source. The call rests on the fitted dose curve; in most records, active means well fitted curve in the direction sought with a large enough effect; inconclusive means small, poorly fitted or top-dose-only effect, or another doubt; inactive means no such curve, though single readings can be large; an effect the other way counts as inactive or inconclusive.

Key:
Hek293T = assay: Primary qHTS to identify gynecologic anti-cancer compounds using libraries of approved drugs and bioactive compounds (AID 1345084); conditions: Gynecologic cancer cell panel viability, ATPlite luminescence, 48 h, control line for the selectivity index; series mostly up to 57.5 µM; further: nearly all actives have a fitted effect of over 55% in size
In short: (§1)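 Cytotoxicity screen measuring ATP content by luciferase luminescence. Each compound is applied at five concentrations for 48 h at 37 C with 5% CO2.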

JEG-3 = assay: as above; conditions: Gynecologic cancer cell panel viability, ATPlite luminescence, 48 h; series mostly up to 57.5 µM
In short: as §1

OV90 = assay: as above; conditions: Gynecologic cancer cell panel viability, ATPlite luminescence, 48 h; series mostly up to 57.5 µM
In short: as §1

PA-1 = assay: as above; conditions: Gynecologic cancer cell panel viability, ATPlite luminescence, 48 h; series mostly up to 57.5 µM
In short: as §1

SKOV3 = assay: as above; conditions: Gynecologic cancer cell panel viability, ATPlite luminescence, 48 h; series mostly up to 57.5 µM
In short: as §1

Tov-21-G = assay: as above; conditions: Gynecologic cancer cell panel viability, ATPlite luminescence, 48 h; series mostly up to 57.5 µM
In short: as §1

Tov112D = assay: as above; conditions: Gynecologic cancer cell panel viability, ATPlite luminescence, 48 h; series mostly up to 57.5 µM
In short: as §1

[1] = Drug repurposing screens with cells derived from glioblastoma tumor samples (AID 1345199); conditions: GBM patient neurospheres viability, ATP luminescence, 48 h; further: nearly all actives have a fitted effect of over 40% in size; further: potency means the concentration at half of the fitted maximal effect
In short: (§2)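 Four patient lines of CD133+ GBM neurospheres were screened at several concentrations; hits were retested in those lines plus three slower-growing GBM lines, using 48-hour treatment and ATP-based viability.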

astro = assay: as above; conditions: viability, ATP luminescence, 48 h; series mostly up to 45.9 µM
In short: as §2

[2] = at 45.9 µM (top of the series), tumour line B
[3] = at 45.9 µM (top of the series), tumour line D
[4] = at 46.1 µM (top of the series), tumour line C
[5] = at 46 µM (top of the series), tumour line A
[6] = at 20 µM (top of the series), tumour line C
[7] = at 21.3 µM (top of the series), tumour line A
On the % scale 0 is the no-effect control and ±100 the full control effect.

C[C@]12CC[C@@H]3c4ccc(O)cc4C[C@@H](CCCCCCCCCS(=O)CCCC(F)(F)C(F)(F)F)[C@H]3[C@@H]1CC[C@@H]2O (stereo partly drawn)
active: Potency ([1]; tumour line A) 4.47 µM
inactive: Potency (Hek293T) | Potency (JEG-3) | Potency (OV90) | Potency (PA-1) | Potency (SKOV3) | Potency (Tov-21-G) | Potency (Tov112D) | activity, negative = cell killing [1, 2] 11.9% | activity, negative = cell killing [1, 3] -8.98% | activity, negative = cell killing [1, 4] 16.6% | Potency (astro)

COCCOC(=O)C1=C(C)NC(C)=C(C(=O)OC(C)C)C1c1cccc([N+](=O)[O-])c1 (stereo not drawn)
inactive: Potency (Hek293T) | Potency (JEG-3) | Potency (OV90) | Potency (PA-1) | Potency (SKOV3) | Potency (Tov-21-G) | Potency (Tov112D) | activity, negative = cell killing [1, 2] -4.05% | activity, negative = cell killing [1, 4] -1.16% | Potency (astro)
active: Potency ([1]; tumour line A) 14.1 µM

COCCc1ccc(OCC(O)CNC(C)C)cc1 (stereo not drawn)
inactive: Potency (Hek293T) | Potency (JEG-3) | Potency (OV90) | Potency (PA-1) | Potency (SKOV3) | Potency (Tov-21-G) | Potency (Tov112D) | activity, negative = cell killing [1, 2] -10.1% and -7.19% and -6.43% | activity, negative = cell killing [1, 3] 1.85% and 20.6% and -26.1% | activity, negative = cell killing [1, 5] -33.9% | activity, negative = cell killing [1, 4] -0.129% and -0.523% | Potency (astro)

Cc1nc2c([nH]1)c(=O)n(C)c(=O)n2Cc1ccco1
inactive: Potency (Hek293T) | Potency (JEG-3) | Potency (OV90) | Potency (PA-1) | Potency (SKOV3) | Potency (Tov-21-G) | Potency (Tov112D) | activity, negative = cell killing [1, 2] -4.62% | activity, negative = cell killing [1, 3] -3.2% | activity, negative = cell killing [1, 4] -11.8% | Potency (astro)

CC(C)[N+](C)(CCOC(=O)C1c2ccccc2Oc2ccccc21)C(C)C
inactive: Potency (Hek293T) | Potency (JEG-3) | Potency (OV90) | Potency (PA-1) | Potency (SKOV3) | Potency (Tov-21-G) | Potency (Tov112D) | activity, negative = cell killing [1, 2] -4.27% | activity, negative = cell killing [1, 3] -14.8% | activity, negative = cell killing [1, 5] -16.6% | activity, negative = cell killing [1, 4] -11.5% | Potency (astro)

CC[N+](C)(C)c1cccc(O)c1
inactive: Potency (Hek293T) | Potency (JEG-3) | Potency (OV90) | Potency (PA-1) | Potency (SKOV3) | Potency (Tov-21-G) | Potency (Tov112D) | activity, negative = cell killing [1, 6] -0.675% | activity, negative = cell killing ([1]; at 21.2 µM (top of the series), tumour line B) -16.9% | activity, negative = cell killing ([1]; at 21.2 µM (top of the series), tumour line D) -14.7% | activity, negative = cell killing [1, 7] -22.7% | Potency (astro)

CC(=O)OCC1=C(C(=O)O)N2C(=O)[C@@H](NC(=O)Cc3cccs3)[C@H]2SC1
inactive: Potency (Hek293T) | Potency (JEG-3) | Potency (OV90) | Potency (PA-1) | Potency (SKOV3) | Potency (Tov-21-G) | Potency (Tov112D) | activity, negative = cell killing [1, 2] 5.86% | activity, negative = cell killing [1, 3] -7.52% | activity, negative = cell killing [1, 5] -19.9% | activity, negative = cell killing [1, 4] -19.9% | Potency (astro)

C#CCN(C)CCCOc1ccc(Cl)cc1Cl
inactive: Potency (Hek293T) | Potency (JEG-3) | Potency (OV90) | Potency (PA-1) | Potency (SKOV3) | Potency (Tov-21-G) | Potency (Tov112D) | activity, negative = cell killing [1, 2] -0.374% | activity, negative = cell killing [1, 3] -15.7% | activity, negative = cell killing [1, 5] -39.4% | activity, negative = cell killing [1, 4] -14.2% | Potency (astro)

Brc1c(NC2=NCCN2)ccc2nccnc12
inactive: Potency (Hek293T) | Potency (JEG-3) | Potency (OV90) | Potency (PA-1) | Potency (SKOV3) | Potency (Tov-21-G) | Potency (Tov112D) | activity, negative = cell killing [1, 2] -5.79% | activity, negative = cell killing [1, 3] -4.16% | activity, negative = cell killing [1, 4] 4.36% | Potency (astro)

CCn1nc(C(=O)O)c(=O)c2cc3c(cc21)OCO3
inactive: activity, negative = cell killing [1, 7] -22.7%

COC(=O)C1=C(C)NC(C)=C(C(=O)OC(C)(C)CN(C)CCC(c2ccccc2)c2ccccc2)C1c1cccc([N+](=O)[O-])c1 (stereo not drawn)
active: Potency ([1]; tumour line C) 5.8 µM | Potency ([1]; tumour line D) 5.01 µM

CN(C)CCCN1c2ccccc2Sc2ccccc21
active: Potency ([1]; tumour line D) 10 µM

CC1=C(C)C(=O)C(CCCCC#CCCCC#CCO)=C(C)C1=O
inactive: Potency (JEG-3) | Potency (OV90) | Potency (PA-1) | Potency (SKOV3) | Potency (Tov-21-G) | Potency (Tov112D)

COCCCC/C(=N\OCCN)c1ccc(C(F)(F)F)cc1
inactive: Potency (Hek293T) | Potency (JEG-3) | Potency (PA-1) | Potency (Tov-21-G) | Potency (Tov112D)

COc1cc2c(cc1OC)-c1cc(=Nc3c(C)cc(C)cc3C)n(C)c(=O)n1CC2
active: Potency (astro) 17.8 µM
inactive: Potency (Hek293T) | Potency (OV90)

CCNC(=O)N1CCN(CCCC(c2ccc(F)cc2)c2ccc(F)cc2)CC1
inactive: Potency (JEG-3) | Potency (PA-1) | Potency (Tov-21-G) | Potency (Tov112D) | Potency (astro)

CNCCCN1c2ccccc2CCc2ccccc21
inactive: Potency (Hek293T) | Potency (JEG-3) | Potency (PA-1) | Potency (Tov-21-G) | activity, negative = cell killing [1, 6] 14.5%
active: Potency ([1]; tumour line A) 8.91 µM

COC(=O)C1=C(C)NC(C)=C(C(=O)OCCN(C)Cc2ccccc2)C1c1cccc([N+](=O)[O-])c1 (stereo not drawn)
active: Potency ([1]; tumour line A) 8.91 µM | Potency ([1]; tumour line D) 14.1 µM
inactive: Potency (JEG-3) | Potency (Tov-21-G) | activity, negative = cell killing [1, 4] 14.5%

CNCCC(Oc1ccccc1OC)c1ccccc1 (stereo not drawn)
inactive: Potency (Hek293T) | Potency (JEG-3) | Potency (PA-1) | Potency (SKOV3) | Potency (Tov-21-G) | Potency (Tov112D) | activity, negative = cell killing [1, 2] -10.4% | activity, negative = cell killing [1, 3] -19.1% | activity, negative = cell killing [1, 4] -16.2% | Potency (astro)
active: Potency ([1]; tumour line A) 12.6 µM

CN(C)CC[C@@H](c1ccc(Br)cc1)c1ccccn1
inactive: Potency (Hek293T) | Potency (JEG-3) | Potency (PA-1) | Potency (SKOV3) | Potency (Tov-21-G) | Potency (Tov112D) | activity, negative = cell killing [1, 2] -11% | activity, negative = cell killing [1, 4] 2.86% | Potency (astro)
active: Potency ([1]; tumour line A) 11.2 µM

CCC(=O)c1ccc2c(c1)N(CCCN(C)C)c1ccccc1S2
inactive: Potency (Hek293T) | Potency (JEG-3) | Potency (PA-1) | Potency (Tov-21-G) | Potency (Tov112D)

NC1=NCC2c3ccccc3Cc3ccccc3N12 (stereo not drawn)
inactive: Potency (Hek293T) | Potency (JEG-3) | Potency (PA-1) | Potency (SKOV3) | Potency (Tov-21-G) | activity, negative = cell killing [1, 2] -23.2% | Potency (astro)
active: Potency ([1]; tumour line A) 12.6 µM

OCCN1CCN(CCCN2c3ccccc3C=Cc3ccccc32)CC1
inactive: Potency (Hek293T) | Potency (JEG-3) | Potency (PA-1) | Potency (Tov-21-G) | Potency (Tov112D)
